The list is not random: actives were taken first. Their share in the collection is about 11%.
NS1 function inh: inhibitors of influenza NS1 protein function | 270,000 compounds, 0.4% hits | AID 2326 | Potency, µM (highest dose often 46.1 µM), inactives show at the highest dose activity, positive = more growth; calls by dose curve; note: actives are rising curves; nearly all actives have a fitted effect of over 50% in size
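A cell-based growth assay was used: compounds that relieve NS1-induced slow growth of budding yeast raise OD600. Assay medium was yeast nitrogen base with ammonium sulphate and -URA supplement, pH 6.0, with 2% galactose.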
VACV Venus inh: inhibitors of vaccinia virus (Venus reporter); Vaccinia virus Venus reporter expression, fluorescence; Potency, µM (doses to about 36.5 µM), inactives show top-dose activity change, negative = inhibition, most hits filed as inhibitors; 330,000 compounds, 0.46% hits; calls by dose curve; tested in A549 cells; note: % is set by controls: 0 for no effect and ±100 for the full control effect; nearly all actives have a fitted effect of over 30% in size
Pf growth 96h: P. falciparum growth inhibition at 96 hours. 320,000 compounds, 6.9% hits. AID 504834. Potency, µM (top dose mostly 28.7 µM), without a hit: at the highest dose activity change, negative = inhibition, usual class: inhibitors. P. falciparum luciferase reporter growth, 96 h; note: % is set by controls: 0 for no effect and ±100 for the full control effect
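Plates of compound plus infected erythrocytes (2% hematocrit, 0.05% parasitemia final) incubate 96 hours, 37 C, 5% CO2. Detection reagent added; reduced luminescence from the parasites' luciferase reporter flags inhibition.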
Pf growth 48h: inhibits P. falciparum growth in the first generation, 48 h | P. falciparum luciferase growth in erythrocytes, 48 h | Potency, µM (highest dose often 28.7 µM), for inactives: at the highest dose activity change, negative = inhibition, usual class: inhibitors | 310,000 compounds, 5.9% hits | AID 504832; note: % is set by controls: 0 for no effect and ±100 for the full control effect
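Compounds are pin-transferred into medium, infected erythrocytes (2% hematocrit, 0.1% parasitemia final) are added, and plates sit one parasite generation at 37 C in 5% CO2. Detection reagent is then added and luminescence measured.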
HCV inhibitor: blocks hepatitis C virus. Huh7.5.1 HCVcc-Cre infection, luciferase reporter, 44 h. 340,000 compounds, 3.4% hits. Potency, µM (titrated, usually from 41.8 µM), inactives show top-dose activity change, negative = inhibition, actives largely listed as inhibitors; note: % is set by controls: 0 for no effect and ±100 for the full control effect
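Luciferase read-out (15 sec integration) after a 15 min room-temperature substrate step quantifies HCVcc-Cre infection. Cells, 1,000 per well, had compound added 4 h post-plating, then virus at ~0.5 moi, and were cultured 44 h.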
VACV mCherry inh: vaccinia inhibition (mCherry reporter). Potency, µM (highest dose often 36.5 µM), for the others: at the highest dose activity change, negative = inhibition, actives largely listed as inhibitors. AID 720579. 310,000 compounds, 0.63% hits. Vaccinia virus mCherry reporter infection, fluorescence; calls by dose curve; tested in A549 cells; note: % is set by controls: 0 for no effect and ±100 for the full control effect; nearly all actives have a fitted effect of over 35% in size
Starred values were filed as active, the others as inactive; i = inactive; ? = inconclusive; . = not tested or not shown; ! = a repeat was not active; [ ] = dose if it differs, or a comment. Unless noted, calls come from the whole dose curve; as a rule, active = well fitted inhibition curve with a large enough effect; inconclusive = small, poorly fitted or top-dose-only effect, or another doubt; inactive = no such curve, though single readings can be large or run the other way. Potency is the fitted concentration of half-maximal effect.

SMILES	NS1 function inh	VACV Venus inh	Pf growth 96h	Pf growth 48h	HCV inhibitor	VACV mCherry inh
CS(=O)(=O)N(CC(=O)Nc1ccccc1C(=O)N1CCOCC1)c1cccc(F)c1	10%	-10%	2.6µM*	0%	18%	i
CCC1CN(C(=O)N2CCC(C(=O)NCc3cccc(F)c3)CC2)c2ccccc2O1 (configuration not stated)	-6%	.	9.3µM*	?	?	.
O=C(/C=C/c1cc[n+](CC(=O)c2ccc3cccc4c3c2CC4)cc1)c1ccc2cccc3c2c1CC3	-36%	6%	-1%	1%	6.3µM*	5%
O=C1NC(=S)NC(=O)C1=Cc1cccc2cc3ccccc3cc12	-10%	11µM*	?	?	10µM*	?
Cc1nn2c(N3CCCC3)c3c(nc2c1-c1ccccc1)CCC3	-2%	0%	?	?	-12%	i
COc1ccc(-c2oc3cccnc3c2/C=C/c2ccc(OC)c(OC)c2)cc1	?	-16%	12µM*	?	?	?
Fc1ccc(C(CCNCc2cccs2)c2ccco2)cc1 (configuration not stated)	-3%	-11%	?	?	-4%	-15%
Cc1c(C(=O)NCc2cccnc2)oc2ccc(S(=O)(=O)N3CC(C)CC(C)C3)cc12 (configuration not stated)	-2%	?	61%	?	13%	-14%
CC(OC(=O)CSc1ccc([N+](=O)[O-])cc1)C(=O)NCc1ccco1 (configuration not stated)	.	-11%	16%	?	28%	-12%
O=C(Nc1ccccc1C(=O)N1CCCCC1)c1cccc(S(=O)(=O)N2CCOCC2)c1	2%	-17%	35%	-15%	23%	.
COc1ccc(-c2csc(=Nc3ccccc3)n2CCO)cc1	-16%	-15%	-1%	8%	13µM*!	-22%
C=CC[n+]1c(-c2ccc(Cl)cc2Cl)csc1Nc1ccc(NC(C)=O)cc1	-5%	-10%	-81%	?	?	?
O=C(N/N=C\c1ccc([N+](=O)[O-])o1)c1ccc(O)cc1	.	.	-102%[12.8 µM]	2.3µM*	.	.
CC(C)(C)OC(=O)N[C@@H](C(=O)OC(C)(C)C)c1ccc(C(F)(F)F)cc1	.	-21%	22%	-17%	2%	i
Cc1cc2cc(CN(CCCN3CCOCC3)C(=O)NC3CCCCC3)c(=O)[nH]c2cc1C	-6%	.	240%	4.7µM*	?	.
Cc1c(C(=O)N2CCC2)oc2c(F)cccc12	.	-4%	.	.	4%	i
Cc1csc(CN(C)C(=O)CC2C(=O)NCCN2Cc2ccc(F)c(F)c2)n1 (configuration not stated)	-2%	-4%	13µM*	7%	4%	-11%
CCOc1ccc(C(=O)NC2CCN(S(=O)(=O)c3ccccc3)CC2)cc1	2%	-17%	0%	3%	?	-20%
Cc1ccc(CCNC(=O)c2cc3c(s2)-c2ccccc2OC3)cc1	.	-13%[7.34 µM]	.	.	.	-3%[7.34 µM]
O=C(NCC1CCCO1)c1ccc2c(c1)N(Cc1ccccc1)CCS2 (configuration not stated)	-11%	.	?	?	-22%	.
CCOC(=O)CN(C(=O)CSc1nnc(C)n1-c1ccccc1)c1ccccc1	-3%	-14%	5%	1%	0%	-8%
Cc1c(Cc2ccc3c(c2)OCO3)sc(NC(=O)C(C)(C)C)c1C#N	-1%	-22%	?	?	11µM*	-16%
O=C(Nc1cccc(S(=O)(=O)N2CCCCC2)c1)[C@@H]1CCCN1S(=O)(=O)c1ccccc1C(F)(F)F	.	.	.	.	14µM*	.
O=C(Nc1ccc(Cl)cc1)c1cc2nc(-c3ccco3)cc(C(F)(F)F)n2n1	1%	-5%	0%	-16%	?	-19%
C=CCn1c(SCC(=O)N2CCCC2)nc2c([nH]c3ccccc32)c1=O	-2%	.	21%	-14%	0%	.
CCOC(=O)/C(=C\c1ccc(OC(F)F)cc1)C1=Nn2c(nnc2-c2ccc(Cl)cc2)SC1	10%	13µM*	?	?	?	?
O=C(c1cccc(Cl)c1)N1CCC(=O)N(C(COCc2ccccc2)Cc2ccccc2)CC1 (configuration not stated)	-29%	-26%	10µM*	?	-23%	-21%
Cc1cccc2c1-c1sc(C(=O)Nc3cccc([N+](=O)[O-])c3C)cc1CO2	?	-20%	0.74µM*	-5%	?	-27%

Source: PubChem BioAssay (National Center for Advancing Translational Sciences (NCATS))
